# PubChem BioAssay (Tox21)
# Calls of active or inactive are those of the source. Entries that show only a call come without a potency. The call rests on the fitted dose curve.
# Experiment: qHTS assay to identify small molecule agonists of the sonic hedgehog signaling (Shh) pathway (AID 1259368);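 further: NIH/3T3-derived 3T3Gli1-Luc cells carrying a stable Gli1-driven firefly luciferase reporter; nearly all actives have a fitted effect of over 15% in size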
# Conditions: NIH/3T3 Gli1-Luc reporter, luciferase, 24 h; series mostly up to 92.4 µM
# Source text: National Center for Advancing Translational Sciences [NCATS]
# NIH Chemical Genomics Center [NCGC]
# U.S. Environmental Protection Agency [EPA]
# National Institutes of Environmental Health Sciences [NIEHS]
# National Toxicology Program [NTP]
# The sonic hedgehog (Shh) pathway is essential for normal embryonic development. Dysregulation of the Shh pathway can cause severe developmental defects in organs. Therefore chemicals that interfere with the pathway are potential developmental toxicants. A cell line designated 3T3Gli1-Luc (DMB/OARSA/CFSAN/FDA, Laurel, MD), a NIH/3T3 derived clone containing stably integrated Gli1-Luc reporter is used to detect chemical interference of the Shh pathway, by changes in the expression of the firefly Luc gene under the control of the Gli1 transcriptional response element. This cell line was used to screen Tox21 libraries for identifying and prioritizing the potential developmental toxicants that interfere Shh pathway.
# 3T3 Gli1-Luc cells were dispensed at 2,000 per well in 5uL of culture medium into white solid bottom 1536-well plates (Greiner Bio-One, Monroe, NC) using a Multidrop Combi (Thermo Scientific, Waltham, MA) dispenser. The assay plates were incubated at 37 C and 5% CO2 for 4hr, and then 23nL of compounds dissolved in DMSO and positive control were transferred using a Pintool station (Wako, San Diego, CA). The assay plates were incubated at 37C and 5% CO2 for 24hr. For luciferase read, 4uL of Amplite Luciferase reporter gene assay reagent (AAT Bioquest, Inc. Sunnyvale, CA) was added to each well of the assay plates using Flying Reagent Dispenser (FRD, Aurora Discovery, San Diego, CA) and incubated at room temperature for 30min. The luminescence signal was measured using a ViewLux plate reader (Perkin Elmer, Shelton, CT).
row,Compound,Potency
1,C[C@]12CC[C@H]3[C@@H](CCC4=CC(=O)CC[C@@H]43)[C@@H]1CC[C@@H]2O,inactive
2,CCOP(=O)(O)OCC (tested in a mixture with another compound),inactive
3,CC1CC(=O)O1 (stereo not given),inactive
4,Oc1ccc(Cl)cc1Cl,inactive
5,Nc1ccc([N+](=O)[O-])cc1N,inactive
6,ClC(Cl)(Cl)c1ccccc1,inactive
7,CCOP(=O)(OCC)OCC,inactive
8,CN(C)P(=O)(N(C)C)N(C)C,inactive
9,ClC(Cl)=C(Cl)C(Cl)=C(Cl)Cl,inactive
10,CC[n+]1c(-c2ccccc2)c2cc(N)ccc2c2ccc(N)cc21,inactive
11,COc1ccc(CO)cc1,inactive
12,O=[N+]([O-])/N=C1\NCCN1Cc1ccc(Cl)nc1,inactive
13,CC1=C(C(=O)Nc2ccccc2)SCCO1,inactive
14,CCC/C=N/O,inactive
15,COc1ccc(O)c(C(C)(C)C)c1,inactive
16,CCOC(=O)c1ccccc1N,inactive
17,Cn1c(-c2ccccc2)cc(-c2ccccc2)[n+]1C,inactive
18,Clc1cccc(C(Cl)(Cl)Cl)n1,inactive
19,c1ccc2c(c1)Nc1ccccc1S2,inactive
20,OCCOCCO,inactive

row,Compound,Potency
1,CC(C)(O)C(=O)Nc1ccc([N+](=O)[O-])c(C(F)(F)F)c1,inactive
2,CC(C)(c1ccccc1)c1ccc(O)cc1,inactive
3,CCCCOCC1CO1 (stereo not given),inactive
4,O=[N+]([O-])c1ccc(Nc2ccccc2)cc1,inactive
5,CC1(C)Cc2cccc(O)c2O1,inactive
6,CCOP(=S)(OCC)SCSC(C)(C)C,inactive
7,CS(=O)(=O)NC(=O)c1cc(Oc2ccc(C(F)(F)F)cc2Cl)ccc1[N+](=O)[O-],inactive
8,NC(=O)CN1CCCC1=O,inactive
9,CCC[CH2][Sn]([Cl])([Cl])[CH2]CCC,inactive
10,N#CC(c1ccccc1)c1ccccc1,inactive
11,COC(=O)Nc1nc2ccccc2[nH]1,inactive
12,ClCC(Cl)CCl,inactive
13,C[N+](C)(C)CC(=O)[O-],inactive
14,CC(C)(c1ccc(OCC2CO2)cc1)c1ccc(OCC2CO2)cc1 (stereo not given),inactive
15,O=NN(c1ccccc1)c1ccccc1,inactive
16,O=C1CCCO1,inactive
17,CCCCCCCC[N+](C)(CCCCCCCC)CCCCCCCC,inactive
18,c1ccc(C2CO2)cc1 (stereo not given),inactive
19,COc1ccc(C=O)cc1OC,inactive
20,CCCCC(C#N)(Cn1cncn1)c1ccc(Cl)cc1 (stereo not given),inactive
